Only some compounds are listed: those with a hit (about 3.2% of all), similar ones and a draw of the others.
Nrf2 block = inhibitors of Nrf2 signaling. 2.1% of 360,000 active. Potency, µM (top dose mostly 46 µM), without a hit: at the highest dose activity change, negative = inhibition, hits mostly inhibitors. AID 504444. A549 ARE-Fluc reporter, luciferase luminescence, 18-24 h; further: potency means the concentration at half of the fitted maximal effect; on the % scale 0 is the no-effect control and ±100 the full control effect; nearly all actives have a fitted effect of over 60% in size
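Nrf2 activity is the BugLite luminescence, read 15 min after reagent at room temperature, following CellTiter-Fluor cytotoxicity readout (30 min, 37C). Compound titrations were applied for 18-24 h to 5000 A549 ARE_Fluc cells/well in 5% FBS OPTI-MEM.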
IL2 activator = activates IL-2 in a cell-based reporter assay | 0.065% of 360,000 active | AID 652025 | activation, % (series mostly up to about 46 µM) | IL-2 activation reporter assay, cell-based qHTS; stimulated with anti-CD3/CD4/CD28 beads; in transgenic mouse T cells; in the data active means activation above about 50%; inconclusive means mostly about 30% to 49%; further: 0% is about no effect
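Screening format: compound pinned onto unstimulated transgenic mouse T cells, 60 min incubation, then anti-CD3/anti-CD4/anti-CD28 bead stimulation for 18 hours at 37 degrees C, followed by EGFP and DsRed detection.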
Nrf2 ARE act = activates Nrf2 signaling; AREc32 ARE-luciferase reporter (MCF7-derived line), luminescence, 24 h; Potency, µM (top dose mostly 46.1 µM), for inactives: at the highest dose activation, actives largely listed as activators; 0.31% of 410,000 active; further: potency means the concentration at half of the fitted maximal effect; % of control where 0% means no effect; nearly all actives have a fitted effect of over 65% in size
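Steps: seed AREc32_Fluc cells (1000/well, 5% FBS OPTI-MEM); incubate overnight at 37 deg C; add 23 nL compound; incubate 24 hr; add Steady-Glo; hold 30 min RT; read luminescence.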
BRCA1 expr up = BRCA1 expression activation | MCF7-BRCA1-FFLuc reporter, luminescence, 48 h; response scale: scaled: vehicle 0%, 10 µM genistein 100% | Potency, µM (highest dose often 46.1 µM), for the others: top-dose activation, actives largely listed as activators | 1.1% of 380,000 active | AID 624202; further: potency means the concentration at half of the fitted maximal effect; nearly all actives have a fitted effect of over 80% in size
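48 h compound treatment of MCF7-BRCA1-FFLuc cells (phenol-red free MEM, 37 °C), then 15 min with luciferase substrate and luminescence imaging.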
A549 tox-1 = counter-screen for Nrf2 inhibitors: cytotoxicity in A549 cells. A549 ARE-Fluc cells, CellTiter-Fluor viability, 18-24 h. Potency, µM (top dose mostly 46 µM), for the others: at the highest dose activity change, negative = cytotoxicity, usual class: inhibitors. 0.16% of 390,000 active. AID 504648; further: potency means the concentration at half of the fitted maximal effect; on the % scale 0 is the no-effect control and ±100 the full control effect
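A549 ARE-Fluc cells in 5% FBS OPTI-MEM, 5000 cells/well, rested 2 h then exposed to compounds in concentration-response for 18-24 h at 37 °C. Viability by CellTiter-Fluor fluorescence (Ex 405/Em 525) after 30 min; luciferase luminescence (BugLite, 15 min, RT) read afterwards.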
p53 reactivator = mutant p53 re-activation in reporter cells; H1299 p53-A138V BP100-luciferase reporter, luminescence, 24 h; Potency, µM (top dose mostly 92.2 µM), for inactives: at the top dose activity change, positive = activation, hits mostly activators; 0.063% of 320,000 active; AID 504706; further: potency means the concentration at half of the fitted maximal effect; % of control where 0% means no effect; nearly all actives have a fitted effect of over 45% in size
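p53-null H1299 cells stably carrying temperature-sensitive p53-A138V and a BP100-luciferase reporter were pinned with compounds (4-point, 1:5 series) and held 24 hrs at 37 deg C. Luminescence was read 10 min after detection reagent.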
FLuc counter 3 = counter-screen for Nrf2 inhibitors: firefly luciferase enzyme inhibition | shares compounds with Nrf2 block | purified firefly luciferase, luminescence inhibition | Potency, µM (top dose mostly 57.5 µM), without a hit: at the top dose activity change, negative = inhibition, most hits filed as inhibitors | 4% of 1,400 active; further: potency means the concentration at half of the fitted maximal effect; on the % scale 0 is the no-effect control and ±100 the full control effect; nearly all actives have a fitted effect of over 65% in size
Target sequence (P08659 whole entry, looked up): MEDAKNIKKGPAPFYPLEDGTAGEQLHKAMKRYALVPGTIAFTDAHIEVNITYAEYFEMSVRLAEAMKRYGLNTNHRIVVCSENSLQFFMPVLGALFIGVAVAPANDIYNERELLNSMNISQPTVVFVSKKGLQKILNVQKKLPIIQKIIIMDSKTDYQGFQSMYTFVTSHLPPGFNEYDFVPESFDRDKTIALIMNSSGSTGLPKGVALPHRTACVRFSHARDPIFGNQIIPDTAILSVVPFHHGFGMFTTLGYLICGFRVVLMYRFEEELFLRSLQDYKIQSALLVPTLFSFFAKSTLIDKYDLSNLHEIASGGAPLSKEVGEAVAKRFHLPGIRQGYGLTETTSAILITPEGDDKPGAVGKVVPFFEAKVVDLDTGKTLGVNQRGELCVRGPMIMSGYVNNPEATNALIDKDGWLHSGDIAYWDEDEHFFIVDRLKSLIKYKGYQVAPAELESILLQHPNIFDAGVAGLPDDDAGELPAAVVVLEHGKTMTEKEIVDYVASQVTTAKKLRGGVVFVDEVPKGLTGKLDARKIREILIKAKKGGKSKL
A549 tox-2 = toxic to A549 ARE-Fluc cells in Nrf2 counterscreen | shares compounds with Nrf2 block | A549 ARE-Fluc cells, cytotoxicity counterscreen | Potency, µM (top dose mostly 46.1 µM), for the others: at the highest dose activity change, negative = cytotoxicity, hits mostly inhibitors | 2% of 1,400 active;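 further: potency means the concentration at half of the fitted maximal effect; cells exposed to compounds for 18 to 24 hours; on the % scale 0 is the no-effect control and ±100 the full control effect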
Nrf2 ARE inh = Nrf2 inhibition confirmed, A549 ARE-luciferase. shares compounds with Nrf2 block. A549 ARE-firefly luciferase reporter, luminescence. Potency, µM (titrated, usually from 46.1 µM), for the others: top-dose activity change, negative = inhibition, hits mostly inhibitors. 74% of 1,400 active; further: potency means the concentration at half of the fitted maximal effect; on the % scale 0 is the no-effect control and ±100 the full control effect; nearly all actives have a fitted effect of over 65% in size
An asterisk follows results filed as active; ? = inconclusive; / = no result given. Unless noted, the call rests on the fitted dose curve; in most records, active means well fitted curve in the direction sought with a large enough effect; inconclusive means small, poorly fitted or top-dose-only effect, or another doubt; inactive means no such curve, though single readings can be large; an effect the other way counts as inactive or inconclusive.

SMILES | Nrf2 block | IL2 activator | Nrf2 ARE act | BRCA1 expr up | A549 tox-1 | p53 reactivator | FLuc counter 3 | A549 tox-2 | Nrf2 ARE inh
N#Cc1c(N)nc2c(c1N)CC(CO)O2 (centres undefined) | 9.0% | -3.4 | -0.5% | 0.5% | -5.7% | 3.6% | / | / | /
COc1nnc(-c2ccc(N3CCCCC3)c(NC(=O)c3ccccc3Cl)c2)c2ccccc12 | 6.51µM* | / | 0.5% | / | -29.6% | / | 1.8% | -28.9% | 6.51µM*
O=[N+]([O-])c1ccc(CN2CCN(c3ccc([N+](=O)[O-])cc3)CC2)cc1 | 7.31µM* | -3.7 | 1.5% | -56.6% | -24.0% | -3.4% | -1.0% | -15.7% | /
COc1cccc(CN(C)C(=O)c2cc(COc3ccc4ncccc4c3)on2)c1 | 3.66µM* | 2.1 | 0.8% | -38.8% | ? | -4.7% | -8.3% | -1.0% | 7.31µM*
CCCCOCCCNc1ncnc2c1[nH]c1ccccc12 | 9.2µM* | -4.5 | 2.2% | -72.0% | -12.5% | -7.9% | -27.0% | -2.4% | 11.6µM*
CCC(C(=O)OCC(=O)C1(O)CCC2C3CCC4=CC(=O)CCC4(C)C3C(O)CC21C)C(C)C (centres undefined) | 1.16µM* | 0.0 | -0.4% | -74.3% | -2.6% | / | -0.6% | -29.1% | /
CNC(=O)CSc1nc2cc(S(=O)(=O)Nc3ccccc3OC)ccc2o1 | -7.0% | 0.0 | 4.4% | -26.3% | 2.5% | 3.2% | / | / | /
COc1ccc(NC(=O)C2CC(=O)N(Cc3ccc(C)cc3)C2)cc1S(=O)(=O)N1CCCCC1 (centres undefined) | ? | -2.6 | 2.0% | -44.8% | 0.2% | -1.5% | / | / | /
C[C@@H]1C[C@H]2[C@@H]3CCC4=CC(=O)C=C[C@]4(C)[C@@]3(F)[C@@H](O)C[C@]2(C)[C@@]1(O)C(=O)CO | 0.0046µM* | -0.2 | -0.9% | -26.3% | -9.3% | -3.3% | 1.1% | -4.1% | 0.0052µM*
CCN1/C(=C/c2cccc[n+]2C)Sc2ccc(OC)cc21 | 5.8µM* | 7.7 | -1.8% | -33.9% | -2.5% | 11.8% | -0.8% | -28.5% | 6.51µM*
Cc1ccc(OCc2nc(-c3ccccn3)no2)c(Br)c1 | ? | -1.1 | -2.1% | ? | -2.5% | -2.2% | / | / | /
CC(C)Cn1c(C(C)C)nc([N+](=O)[O-])c1Sc1ccc(Cl)cn1 | -15.8% | -0.9 | ? | -59.8% | -3.2% | ? | / | / | /
Cc1ccc2[nH]c(=O)c3cc(C(=O)N(C)c4ccc(Br)cc4)sc3c2c1 | ? | / | 3.5% | -5.1% | -2.6% | / | / | / | /
COC(=O)CSc1ncnc2c1sc1nc3c(cc12)COC(C)(C)C3 | 2.91µM* | 1.3 | -0.2% | -31.6% | 0.8% | 6.3% | ? | -2.6% | 7.31µM*
O=C(Nc1nc(-c2ccccn2)cs1)c1cc(Cl)ccc1[N+](=O)[O-] | 4.11µM* | -4.0 | ? | -60.7% | ? | 35.5µM* | 15.1µM* | -27.0% | 1.84µM*
Cc1ccc(Cn2c(C)c3cnn(CC(=O)N4CCN(c5cc(C)ccc5C)CC4)c(=O)c3c2C)cc1 | 8.2µM* | / | -0.8% | / | -16.9% | / | 4.4% | -23.5% | 6.51µM*
COc1cccc(NC(=O)C(OC(=O)CNC(=O)c2ccccc2)c2ccccc2)c1 (centres undefined) | ? | / | / | / | -4.1% | / | / | / | /
COc1ccc(Br)cc1CN(C)C(=O)c1ccc2c(c1)NC(=O)C(C)S2 (centres undefined) | 4.0% | 5.8 | -1.4% | -17.5% | 5.2% | -6.3% | / | / | /
CCc1nc2cccnc2n1-c1ccc(CC(=O)O)cc1 | -11.6% | 2.3 | -0.6% | -4.0% | 3.4% | -2.5% | / | / | /
CCOC(=O)c1sc(NC(=O)c2cc(-c3ccccc3C)nc3ccccc23)c(C#N)c1C | 4.11µM* | -2.2 | 4.6% | -84.6% | ? | 9.3% | 12µM* | ? | 4.11µM*
COc1ccccc1Nc1nc(NCCCN(C)C)nc(N)c1[N+](=O)[O-] | -28.0% | -3.0 | 4.4% | 12.8% | 7.8% | -3.9% | / | / | /
COc1cccc(N2CC(NC(=O)C(c3ccccc3)c3ccccc3)CC2=O)c1 (centres undefined) | / | / | -1.1% | / | -0.7% | / | / | / | /
Cc1ccc(NCc2cc3cc4c(cc3n(CC(=O)Nc3ccc(C)cc3)c2=O)OCCO4)cc1 | ? | / | 23.2% | -6.5% | -10.6% | / | / | / | /
Cc1nc2c(-c3ccccc3)c(C)nn2c(C)c1CCC(=O)N1CCN(c2ccc(F)cc2)CC1 | -21.4% | / | -0.3% | -21.3% | -4.1% | / | / | / | /
COc1ccc(-c2nnc(NC(=O)c3ccc(S(=O)(=O)N4CCc5ccccc5C4)cc3)o2)cc1 | 2.82µM* | -3.5 | 0.3% | -85.8% | -10.2% | -16.3% | 0.4% | -24.9% | 8.2µM*
SMILES | Nrf2 block | IL2 activator | Nrf2 ARE act | BRCA1 expr up | A549 tox-1 | p53 reactivator | FLuc counter 3 | A549 tox-2 | Nrf2 ARE inh
C/C(=N\NC(=O)c1cc2ccccc2cc1O)c1cccs1 | ? | 1.1 | -0.2% | 1.6% | 0.5% | ? | / | / | /
COc1ccc(CCn2c(=S)[nH]c(=O)c3[nH]cnc32)cc1OC | -8.5% | / | / | 10.6% | 1.0% | / | / | / | /
Cc1ccc(-c2nn3c(=O)cc(CN4CCN(C(=O)Nc5cc(Cl)ccc5C)CC4)nc3s2)cc1 | / | / | 0.1% | 5.2% | 14.7% | / | / | / | /
O=C(N/N=C\c1ccc(Cl)cc1)C1=NOC2COC3(CCN(c4ccc([N+](=O)[O-])cc4)CC3)OCC12 (centres undefined) | 2.59µM* | -1.9 | -0.1% | -25.7% | ? | -4.0% | -0.9% | -12.4% | /
O=C(Nc1nc(-c2cccs2)cs1)c1ccc(S(=O)(=O)N2CCCC2)cc1 | 9.2µM* | 0.1 | 24.0% | -85.5% | ? | -2.1% | -18.9% | -19.0% | ?
CCOc1ccc(-n2c(-c3ccccc3)c[n+]3c2CCC3)cc1 | 2.31µM* | -1.5 | 0.0% | -61.4% | -5.8% | -6.4% | 0.7% | -10.2% | 16.4µM*

Assay outcomes (PubChem BioAssay)
